“And” between values parts separate entries of the source, which are not always exact repeats. Equal values may be shown once. Results filed as inconclusive are left out. More than one record can exist for a structure, and the calls need not agree. Values without a mark were called inactive. The source made the active and inactive calls. The call rests on the fitted dose curve; in most records, active means well fitted cell-killing curve with a large enough effect in the repeat runs; inconclusive means weak or mixed curves, or effect the other way; inactive means flat fitted curve, though single readings scatter.
Assay: qHTS RealTime-Glo MT Cell Viability Assay in HEK293 cells - 40 hour (AID 1224874); further: nearly all actives have a fitted effect of over 50% in size
Settings: RealTime-Glo luminescence; max response: active compounds read low
Description: U.S. Tox21 Program National Center for Advancing Translational Sciences [NCATS] NIH Chemical Genomics Center [NCGC] U.S. Environmental Protection Agency [EPA] National Institutes of Environmental Health Sciences [NIEHS] National Toxicology Program [NTP] U.S. Food and Drug Administration [FDA] Tox21 Assay Overview: Measure of cell viability is critical in the cell-base assay. Analysis of cell viability is necessary for the characterization of cell responses to cytotoxic drugs and environmental stress. A RealTime-Glo MT Cell Viability Assay to monitor cell viability in real time of continues cell culture during 40 hours of compound treatment was used to screen Tox21 10K library compounds in Hek293 cells. The RealTime-Glo MT Cell Viability Assay is a nonlytic, homogeneous, bioluminescent method to measure cell viability in real time using a simple, plate-based method. The assay involves adding NanoLuc luciferase and a cell-permeant prosubstrate to cells in culture. Viable cells reduce the proprietary prosubstrate to generate a substrate for NanoLuc luciferase. This substrate diffuses from cells into the surrounding culture medium, where it is rapidly used by the NanoLuc Enzyme to produce a luminescent signal. The signal correlates with the number of viable cells, making the assay well suited for cytotoxicity studies.
Tox21 Assay Protocol Summary: The mixture of Hek293 cell suspension and reagents were dispensed at 600cells/6 ul/well in 1536-well tissue culture treated black solid bottom plates using a Multidrop dispenser. After the assay plates were incubated at a 37 C/5% CO2 incubator for 5 hours, 23 nL of compounds dissolved in DMSO, positive and negative controls was transferred to the assay plate by a pintool work station. The plates were incubated at 37 C for 40 hours. The luminescence intensity were measured at 0h, 8h, 16h, 24h, 32h and 40h time points using ViewLux plate reader during compound treatment.
On the % scale 0 is the no-effect control and ±100 the full control effect; potency means the concentration at half of the fitted maximal effect.

| SMILES | max response | Potency |
| --- | --- | --- |
| CC(=O)OCCOC(C)=O | -0.882% and 2.01% | – |
| O=C1C(c2[nH]c3ccccc3c2O)=Nc2ccccc21 | 4.84% | – |
| O=c1[nH]cnc2[nH]ncc12 | -0.951% and 0.0063% | – |
| C[C@]12CC[C@@H]3c4ccc(O)cc4CC[C@H]3[C@@H]1C[C@@H](O)[C@@H]2O | -25.2% | – |
| O=C(O)CCCCCCCCC(=O)O | 1.05% and 1.59% | – |
| CCNc1cccc(C)c1 | -1.66% and 8.48% | – |
| CCOCC(=O)O | -1.6% and 8.63% | – |
| C=C(C)[C@H]1CC=C(C)C(=O)C1 | -1.87% and 0.747% | – |
| C=CCc1ccc(OC)c(OC)c1 | 0.535% and 0.477% | – |
| CC(C)CC(=O)CC(C)CC(C)C (stereo not given) | 0.688% | 15.5 µM (active) |
| CN(C)c1ccc(Cc2ccc(N(C)C)cc2)cc1 | – | 19.6 µM (active) and 24.5 µM (active) |
| COc1ccc(C)cc1N | 3.89% and 7.66% | – |
| C=C(C)C(=O)OCC(C)C | 0.908% and 6.86% | – |
| O=C(O)c1ccc(S(=O)(=O)N(Cl)Cl)cc1 | 0.122% | 43.9 µM (active) |
| C=CC(=O)OCCC(=O)O | -1.71% and -0.811% | – |
| CC1(C)OC[C@@H]2O[C@@]3(C(=O)O)OC(C)(C)O[C@H]3[C@@H]2O1 | -6.82% and 4.68% | – |
| CC1(C)S[C@@H]2[C@H](NC(=O)COc3ccccc3)C(=O)N2[C@H]1C(=O)O | 0.704% and 1.33% | – |
| COc1ccc(OC)cc1 | 5.27% and 14.7% | – |
| Clc1ccccn1 | 5.77% and 7.16% | – |

| SMILES | max response | Potency |
| --- | --- | --- |
| C=CCCCCCCCCC(=O)O | 12.5% and 0.601% | – |
| CC(O)CC(C)(C)O (stereo not given) | 13.3% and 0.19% | – |
| Cc1ccc([N+](=O)[O-])cc1S(=O)(=O)O | 6.39% and 7.52% | – |
| C[Si]1(C)O[Si](C)(C)O[Si](C)(C)O[Si](C)(C)O1 | 3.24% and 9.03% | – |
| CCCCCCCC=O | 1.74% and 27% | – |
| OCc1cccc(Oc2ccccc2)c1 | -0.677% and -9.74% | – |
| O=C1CCCC1 | -0.988% and 5.09% | – |
| O=C(O)c1ccccc1C(=O)O | -5.44% and 3.46% | – |
| CCCCCC(=O)O | 18.5% and 15.2% | – |
| CC(C)(C#N)c1cc(Cn2cncn2)cc(C(C)(C)C#N)c1 | 0.713% and 4.85% | – |
| CC(=O)CC(C)(C)O | 0.169% and 3.54% | – |
| Cc1ccc2ncccc2c1 | 0.634% and 3.71% | – |
| CC(=O)c1ccc(O)cc1 | 0.924% and -3% | – |
| O=C(O)c1ccc(C(=O)O)c(C(=O)O)c1 | -1.73% and 1.6% | – |
| OCc1ccccc1 | -3.29% and 13.4% | – |
| C=CC[N+](C)(C)CC=C | 2.31% and 7.96% | – |
| CN/C(=C\[N+](=O)[O-])NCCSCc1csc(CN(C)C)n1 | 2.65% and -4.24% | – |
| CSc1ccc(Cl)cc1 | -0.983% and -3.28% | – |
| CC(=O)CCC=C(C)C | 10.6% and -4.31% | – |
